# Measured values taken from article PMC7819943, “Rice protein-binding microarrays: a tool to detect cis-acting elements near promoter regions in rice”.
# In all, about 68,000 sequences were measured (“fluorescence intensity (a.u.)”: median about 9,100, highest 2% from about 16,000 on). This excerpt belongs to a sample that is enriched for the highest values.
# Target: OsWRKY34 (Oryza sativa, UniProt Q0JBA9 1-250)
# Test: protein-binding microarray (RPBM); PBS, 2% BSA, 51.3 ng/ul salmon testes DNA, 50 uM zinc acetate, 200 nM TF, 25 C, 1 h; high values mean tight binding
# Details: protein: recombinant; tags: N-terminal polyhistidine and DsRed monomer fusion (pET32a); label: CyDye5-dUTP incorporated in the synthesized complementary strand; 3' TTTTT single-stranded linker to array surface; dsDNA, one strand shown
# Method in brief: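 The binding signal is fluorescence intensity per array feature (arbitrary units). Readings came from an Axon 4000B scanner after a washed, 2% BSA-blocked, double-stranded custom Agilent array had been incubated for 1 h at 25 °C with 200 nM protein and 50 µM zinc acetate. The protein was a Ni–NTA-purified transcription factor fused N-terminally to polyhistidine and DsRed, expressed in E. coli BL21-CodonPlus.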
# OsWRKY34, sequence (Q0JBA9 entry or part of it): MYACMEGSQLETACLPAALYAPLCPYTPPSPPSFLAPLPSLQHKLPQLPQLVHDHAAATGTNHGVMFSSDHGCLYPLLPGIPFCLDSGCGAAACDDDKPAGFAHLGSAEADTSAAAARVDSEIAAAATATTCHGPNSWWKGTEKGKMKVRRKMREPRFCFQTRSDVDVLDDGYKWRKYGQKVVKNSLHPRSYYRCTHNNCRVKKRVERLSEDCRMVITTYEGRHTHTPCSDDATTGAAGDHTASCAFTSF
row,Sequence,binding signal
1,TAGCTTTGGCACCTTGCGCGCGCGTACACAGCCGCTTAAGCGGAGTCACCTAGTGCAG,8550 fluorescence intensity (a.u.)
2,TTCATGGAACATTCACGTGGATCATTCTCTCTCTCTCTCTCGGAGTCACCTAGTGCAG,8100 fluorescence intensity (a.u.)
3,TATGTGCTAAAAAGTCAACGGTGTCAAACATTTCGAAACGCGGAGTCACCTAGTGCAG,14000 fluorescence intensity (a.u.)
4,CCTTTTTTTTTCCGAGTGTGTGGCTCTCAGATGGAGTTAGCGGAGTCACCTAGTGCAG,8450 fluorescence intensity (a.u.)
5,GCGTCTGGGGCCTCGGGCGGCGCGCGCGGGGAGGGGCGTGCGGAGTCACCTAGTGCAG,10500 fluorescence intensity (a.u.)
6,ATGTATGACGCTGTTGACTTTGTAACCAATATTTGACCATCGGAGTCACCTAGTGCAG,13400 fluorescence intensity (a.u.)
7,TTGCAAATGCAACCCTATTATGCCATCCTTTGTTATCCTGCGGAGTCACCTAGTGCAG,9550 fluorescence intensity (a.u.)
8,TGATCTGATCTGACAATTTGGGCGGGCTGTGTTTTATGAACGGAGTCACCTAGTGCAG,12900 fluorescence intensity (a.u.)
9,AATGGTGCAATACAATTTCAAGCGTATCACTGTTGTTCCTCGGAGTCACCTAGTGCAG,9720 fluorescence intensity (a.u.)
10,AACAGGAGGAGGAGGAGGAGGAGGAGGAGGAGAGGTGGGGCGGAGTCACCTAGTGCAG,9280 fluorescence intensity (a.u.)
11,CAATTGGTTGGGTTTCTTGTGCCTACCTGTGTTTAAGTTCCGGAGTCACCTAGTGCAG,9160 fluorescence intensity (a.u.)
12,GCTCTAACACACCTTCATCATGCATGCATATGTGCTATTTCGGAGTCACCTAGTGCAG,8080 fluorescence intensity (a.u.)
13,AGTAATTTGACTTTTTCCTTAATCAAACTTCTTTAAGTTTCGGAGTCACCTAGTGCAG,10600 fluorescence intensity (a.u.)
14,GTCCGCATCGAGCCGCAGATCTTTCTCACCGCCACCGATGCGGAGTCACCTAGTGCAG,8140 fluorescence intensity (a.u.)
15,GCACAGTGGGAGGCCCGCGTTCTTTTTTTTTCGCCGGTTTCGGAGTCACCTAGTGCAG,10000 fluorescence intensity (a.u.)
16,CATGTGTTTGATTTCCTGTTTATATTTTGTTCAGAGTTTCCGGAGTCACCTAGTGCAG,11700 fluorescence intensity (a.u.)
17,TCATCTCACGCTGTTGACTTTCTCTTTTTTTTTCGGGGAGCGGAGTCACCTAGTGCAG,18000 fluorescence intensity (a.u.)
18,GGTTCGTTCGTTCCTCCCGCGGCGACGGGGTGGGGCACACCGGAGTCACCTAGTGCAG,8930 fluorescence intensity (a.u.)
19,AATCTACAAGATATATAACTAGATGTGTGGTGGGTTGAAACGGAGTCACCTAGTGCAG,8280 fluorescence intensity (a.u.)
20,GCAATTTTTTACGCCCACACGACTGTCCGAGAGCAATATGCGGAGTCACCTAGTGCAG,8170 fluorescence intensity (a.u.)
21,GCCATGAAACCTCCTTTGCTCACTGCTTTGGAACCATACTCGGAGTCACCTAGTGCAG,9020 fluorescence intensity (a.u.)

row,Sequence,binding signal
1,CTGGCACTTGGCACTTGGTTAATTCCACTCACTCATCACTCGGAGTCACCTAGTGCAG,8260 fluorescence intensity (a.u.)
2,TTCTCCACGGCAAACCACCACCGGCGTCACCAGCCCACCACGGAGTCACCTAGTGCAG,8110 fluorescence intensity (a.u.)
3,CCGCGGCCCAATAGCTCTTAGCCCATTGCCATCCGCCATCCGGAGTCACCTAGTGCAG,9820 fluorescence intensity (a.u.)
4,GACCTTTGGGTAGGGGTGGGGATGGGGCGAAATTACTAAACGGAGTCACCTAGTGCAG,30300 fluorescence intensity (a.u.)
5,GGGAGGGGTGGCTCGGCGGCGGTGCGGGGTGGCGGTGCTCCGGAGTCACCTAGTGCAG,18700 fluorescence intensity (a.u.)
6,ATTCGTTCTGGTTTTCTTCGGGGTTTATTGATTCACGCGACGGAGTCACCTAGTGCAG,18200 fluorescence intensity (a.u.)
7,GCTAGCGCTGGAATGGTCCTACTTCTTTCATTTACAACATCGGAGTCACCTAGTGCAG,8690 fluorescence intensity (a.u.)
8,GTGGTGGAGGAGGAGGAGGAGGATGAGGAGGAAGCGGCTGCGGAGTCACCTAGTGCAG,8570 fluorescence intensity (a.u.)
9,ATTTCGGATTTGTATGTATTGTGTTTTTTTAAAAAAAATTCGGAGTCACCTAGTGCAG,9880 fluorescence intensity (a.u.)
10,GTAGTAGGTAGCAGCAGTCTCAAACATGTCTTCTGAGTAGCGGAGTCACCTAGTGCAG,9420 fluorescence intensity (a.u.)
11,GTTGCAGGGTGGGGATTGTTAAATTTATTGTTTGGCTGGACGGAGTCACCTAGTGCAG,16600 fluorescence intensity (a.u.)
12,CCATGTATCACACTCCGTTCATATATTCCTGGGCTGTATTCGGAGTCACCTAGTGCAG,8450 fluorescence intensity (a.u.)
13,GCCATCCACTTGTGCTGCCAATTTGCTCAATCCCGACAAGCGGAGTCACCTAGTGCAG,8220 fluorescence intensity (a.u.)
14,TTTCATGTCGCTCCTTGTCGTTGCTGCTCTTTGGGTGCAACGGAGTCACCTAGTGCAG,11100 fluorescence intensity (a.u.)
15,ACTTCTTTAGGCGTTGACTTCTCCCTTTTCCTTTACTATTCGGAGTCACCTAGTGCAG,14800 fluorescence intensity (a.u.)
16,TGGGACTTTATTTGCACTGGTTTTGGGAGTTGAGGGACACCGGAGTCACCTAGTGCAG,8550 fluorescence intensity (a.u.)
17,TATGACGTCGTTGACTTTTTAACCAACGTTTGACCATCGTCGGAGTCACCTAGTGCAG,32900 fluorescence intensity (a.u.)
18,ATTATATGCTAATTACTTTCTCGTTTTACGTACACCAACTCGGAGTCACCTAGTGCAG,8420 fluorescence intensity (a.u.)
19,TTAAGGGCATGTTTAGTTCTCAAACAAAATTTTCTAGCTGCGGAGTCACCTAGTGCAG,8270 fluorescence intensity (a.u.)
20,GGGTTTGGGGTTGCGATTGGGATTGGTAGGGAGGCTGATGCGGAGTCACCTAGTGCAG,8280 fluorescence intensity (a.u.)
21,CATTTTCTTGGTTTGGTCTTTTTTATTGTTGGGTGTGTTTCGGAGTCACCTAGTGCAG,15500 fluorescence intensity (a.u.)
